# Data: PubChem BioAssay (NCATS)
# Results filed as inconclusive are left out. A call without a number means that no potency is given here. Active and inactive are the calls of the source. The call rests on the fitted dose curve; in most records, active means well fitted inhibition curve with a large enough effect; inconclusive means small, poorly fitted or top-dose-only effect, or effect the other way; inactive means flat fitted curve, though single readings scatter.
# Target: ATP-dependent 6-phosphofructokinase (Trypanosoma brucei brucei) (UniProt O15648)
# Test: qHTS Assay to Find Inhibitors of T. brucei phosphofructokinase: hit validation (AID 492961)
# Conditions: T. brucei PFK, ADP-Glo luminescence; series mostly up to 51.4 µM
# How it was run: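 Luminescence from ADP-Glo reports ADP generated as T. brucei PFK (1.25 nM) phosphorylates 0.5 mM fructose-6-phosphate using 0.1 mM ATP. Reactions ran 45 min at room temperature, pH 8.0.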
# Sequence of ATP-dependent 6-phosphofructokinase (Trypanosoma brucei brucei) (O15648 whole entry, looked up): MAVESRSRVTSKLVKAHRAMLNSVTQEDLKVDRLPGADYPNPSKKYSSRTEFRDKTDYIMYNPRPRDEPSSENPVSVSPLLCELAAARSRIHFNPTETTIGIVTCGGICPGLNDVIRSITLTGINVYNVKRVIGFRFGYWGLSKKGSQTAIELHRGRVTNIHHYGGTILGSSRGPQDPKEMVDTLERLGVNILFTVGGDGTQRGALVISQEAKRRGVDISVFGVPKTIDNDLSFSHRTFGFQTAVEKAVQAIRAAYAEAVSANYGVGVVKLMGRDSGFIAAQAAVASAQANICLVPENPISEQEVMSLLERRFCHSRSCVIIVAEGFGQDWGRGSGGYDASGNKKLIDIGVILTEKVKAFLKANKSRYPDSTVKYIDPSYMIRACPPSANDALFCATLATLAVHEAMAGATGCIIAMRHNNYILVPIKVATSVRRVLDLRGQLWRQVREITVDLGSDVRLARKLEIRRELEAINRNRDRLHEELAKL
row,SMILES,Potency
1,O=C(O)CC/C=C\CC[C@@H]1[C@@H](N2CCCCC2)[C@@H](O)C[C@@H]1OCc1ccc(-c2ccccc2)cc1,inactive
2,CC(C)=CCC/C(C)=C/CC/C(C)=C/CC/C=C(\C)CC/C=C(\C)CCC=C(C)C,inactive
3,CNC(=O)C[C@@H](N)C(=O)N[C@@H](C(=O)N[C@@H]1C(=O)N2[C@@H]1SC(C)(C)[C@@H]2C(=O)O)c1ccc(O)cc1,inactive
4,CCCCC[C@H](O)/C=C/[C@H]1[C@H](O)CC(=O)[C@@H]1C/C=C\CCCC(=O)O,inactive
5,O=C(O)[C@H]1CN(C/C=C/P(=O)(O)O)CCN1,inactive
6,CCC(C(=O)NC(N)=O)c1ccccc1 (stereo unspecified),inactive
7,O=C(NNCS(=O)(=O)O)c1ccncc1,inactive
8,C=CCCCCCCCCC(=O)OC,inactive
9,O=C(O)c1ccc(NC(=O)[C@H](Cc2ccc(O)cc2)NC(=O)c2ccccc2)cc1,inactive
10,COc1ccc2c(=O)c(C)c(-c3ccccc3)oc2c1CN(C)C,inactive
11,CCSc1ccc2c(c1)N(CCCN1CCN(C)CC1)c1ccccc1S2,inactive
12,CC(=O)Nc1c(I)c(C(=O)O)c(I)c(N(C)C(C)=O)c1I,inactive
13,C[N+]1(C)[C@@H]2CC(OC(=O)C(O)(c3cccs3)c3cccs3)C[C@H]1[C@@H]1O[C@@H]12 (stereo partly specified),inactive
14,CSc1nc2cc(Oc3cccc(Cl)c3Cl)c(Cl)cc2[nH]1,inactive
15,S=C=Nc1ccc(N=C=S)cc1,inactive
16,CN(C)CCC=C1c2ccccc2C(C)(C)c2ccccc21,inactive
17,NC(=O)[C@H]1O[C@@H](O)[C@H](O)[C@@H](O)[C@@H]1O,inactive
18,CC(=O)[O][Al][O]C(C)=O,inactive

row,SMILES,Potency
1,O=C1c2ccccc2C(=O)c2c1ccc(O)c2O,inactive
2,CO[C@H]1C[C@@H]2CC[C@@H](C)[C@@](O)(O2)C(=O)C(=O)N2CCCC[C@H]2C(=O)O[C@H]([C@H](C)C[C@@H]2CC[C@@H](OC(=O)C(C)(CO)CO)[C@H](OC)C2)CC(=O)[C@H](C)/C=C(\C)[C@@H](O)[C@@H](OC)C(=O)[C@H](C)C[C@H](C)/C=C/C=C/C=C/1C,inactive
3,O=C(CCCN1CCC(C(=O)c2ccc(F)cc2)CC1)c1ccc(F)cc1,inactive
4,CC(CCc1ccc(O)cc1)NCC(O)c1ccc(O)cc1 (stereo unspecified),inactive
5,CCCOC(=O)c1ccccc1O,inactive
6,CCCCC(CC)CCC(CC(C)C)OS(=O)(=O)O (stereo unspecified),inactive
7,OC[C@H]1O[C@@H]2O[C@H]3[C@H](O)[C@@H](O)[C@@H](O[C@H]4[C@H](O)[C@@H](O)[C@@H](O[C@H]5[C@H](O)[C@@H](O)[C@@H](O[C@H]6[C@H](O)[C@@H](O)[C@@H](O[C@H]7[C@H](O)[C@@H](O)[C@@H](O[C@H]1[C@H](O)[C@H]2O)O[C@@H]7CO)O[C@@H]6CO)O[C@@H]5CO)O[C@@H]4CO)O[C@@H]3CO,inactive
8,CC(CC=O)CCCC(C)(C)O (stereo unspecified),inactive
9,COC(=O)CCC[N+](C)(C)C,inactive
10,CCC(C)[C@@H](N)C(=O)O (stereo partly specified),inactive
11,CC1CC(O)CC(C)(C)C1 (stereo unspecified),inactive
12,O=P(O)(O)OC[C@H](O)CO,inactive
13,O=P(O)(O)O,inactive
14,NC(=S)NS(=O)(=O)c1ccc(N)cc1,inactive
15,Cc1ncc[nH]1,inactive
16,COc1ccc(/C=C/C(=O)O)cc1,inactive
17,CC(=O)Oc1cccc(C(=O)O)c1OC(C)=O,inactive
18,CCCCCCCCCCCCCCCCCC(=O)OC[C@@H](O)[C@H]1OC[C@H](O)[C@H]1O,inactive
